This is an account of results in PubChem BioAssay (Tox21).

Unmarked numbers belong to inactive results. Results filed as inconclusive are left out. The source made the active and inactive calls. Unless noted, the call rests on the fitted dose curve; in most records, active means well fitted curve in the direction sought with a large enough effect in the repeat runs; inconclusive means weak or mixed curves; inactive means no such curve, though single readings can be large; an effect the other way counts as inactive or inconclusive.

Assay [1] deals with Thyrotropin-releasing hormone receptor (Homo sapiens) (UniProt P34981). Briefly: qHTS assay to identify small molecule antagonists of the thyrotropin-releasing hormone receptor (TRHR) signaling pathway (AID 1346877; active means well fitted inhibition curve with a large enough effect in the repeat runs, not every such curve was filed as active; further: series mostly up to about 51 µM). An outline of the steps: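 HEK293/TRHR cells, 18 h, 37 °C; Ca2+ dye 2 h; cpd 5 min RT; TRH 1 nM final; fluorescence read 3 min, 1 s intervals; 15 concs, triplicate.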

Assay [2] shares this target. Briefly: qHTS assay to identify small molecule agonists of the thyrotropin-releasing hormone receptor (TRHR) signaling pathway (AID 1346891; calls by dose curve;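 further: HEK293 cells expressing TRHR with calcium dye readout; series mostly up to about 58 µM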). An outline of the steps: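 HEK293/TRHR cells, 1500 per well, 18 h 37 °C; Ca dye 2 h 37 °C; pin-tool compound addition (agonist mode); kinetic fluorescence 3 min, 1 s reads; 15 concentrations, triplicate.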
The nature of assay [3]: Human pregnane X receptor (PXR) small molecule agonists, qHTS cell viability counter screen (AID 1346977). Further: nearly all actives have a fitted effect of over 50% in size. In short, it runs like this:
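Fluorescence read-out (CellTiter-Fluor) of viability in PXR-Luc HepG2 cells, multiplexed with the luciferase agonist read. Compounds in DMSO added after 5hr plating; 24hr total exposure at 37C, 5% CO2.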

The nature of assay [4]: Caspase-3/7 induction in HepG2 cells by small molecules, qHTS assay (AID 1346978). Further: nearly all actives have a fitted effect of over 15% in size. An outline of the steps: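 Wild-type HepG2 cells (2,000/well) were settled 5 h at 37 C, 5% CO2, then exposed to compounds in DMSO for 17 h. Caspase-3/7 activity was read by luminescence 30 min after adding Caspase-Glo 3/7 reagent at room temperature.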
The nature of assay [5]: Caspase-3/7 induction in CHO-K1 cells by small molecules, qHTS cell viability counter screen (AID 1346979). Further: nearly all actives have a fitted effect of over 35% in size. An outline of the steps:
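CHO-K1 wt, 1,500 cells/well; 5hr pre-incubation 37C/5% CO2; compound pin transfer (DMSO); 16hr exposure; CellTiter-Fluor added, 1hr, fluorescence read.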

Assay [6] in a line: Caspase-3/7 induction in CHO-K1 cells by small molecules, qHTS assay (AID 1346980). Further: nearly all actives have a fitted effect of over 15% in size. In short, it runs like this: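 Wild-type cells were seeded at 1,500 per well and settled 5 hr at 37 C, 5% CO2, then exposed to DMSO-dissolved compounds for 17 hr. Caspase-Glo 3/7 reagent was added, and luminescence was read after 30min at room temperature.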
The nature of assay [7]: Caspase-3/7 induction in HepG2 cells by small molecules, qHTS cell viability counter screen (AID 1346981). Further: series mostly up to about 92 µM; nearly all actives have a fitted effect of over 30% in size. An outline of the steps: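 Fluorescence read-out of live-cell protease activity (CellTiter-Fluor) after 1 hr with reagent. This was measured in the same wells as the caspase-3/7 luminescence, on HepG2 cells exposed to DMSO-dissolved compounds for 16 hr at 37 C.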
Assay [8] concerns the target Nuclear receptor subfamily 1 group I member 2 (Homo sapiens) (UniProt O75469). Kind of assay: Human pregnane X receptor (PXR) small molecule agonists, qHTS assay (AID 1346982). Further: nearly all actives have a fitted effect of over 35% in size. Further: potency means the concentration at half of the fitted maximal effect. In short, it runs like this:
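HepG2 PXR-Luc reporter line, 5% charcoal-stripped FBS; 5 hr pre-incubation, compound (DMSO) 24 hr at 37 C/5% CO2; ONE-Glo 30 min RT; luminescence read-out.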

Assay [9] addresses Cytochrome P450 2D6 (Homo sapiens) (UniProt P10635). Briefly: Cytochrome P450 Family 2 Subfamily D Member 6 (CYP2D6) small molecule antagonists: luciferase reporter qHTS assay (AID 1671196). Further: nearly all actives have a fitted effect of over 50% in size. Further: potency means the concentration at half of the fitted maximal effect. In short, it runs like this: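 Luminogenic proluciferin substrate, CYP2D6 enzyme; 10 min RT preincubation with compound, NADPH regeneration system added, 1 h RT. Stop/detection reagent, 20 min RT, luminescence read (RLU). Signal proportional to CYP activity.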

Assay [10] addresses Cytochrome P450 1A2 (Homo sapiens) (UniProt P05177). Briefly: Cytochrome P450 Family 1 Subfamily A Member 2 (CYP1A2) small molecule antagonists: luciferase reporter qHTS assay (AID 1671199). Further: nearly all actives have a fitted effect of over 50% in size. Further: potency means the concentration at half of the fitted maximal effect. An outline of the steps:
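Luminescence readout (relative luminescence units) after luciferin detection reagent, 20 min RT. Preceded by 1 h room-temperature CYP1A2 reaction with NADPH regeneration solution following 10 min compound preincubation with enzyme and proluciferin substrate. Furafylline positive control.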

In assay [11] the target is Voltage-gated inwardly rectifying potassium channel KCNH2 (Homo sapiens) (UniProt Q12809). Kind of assay: Human Ether-a-go-go-Related Gene (hERG) channel small molecule antagonists: fluorescence cell-based qHTS assay (AID 1671200).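 Further: hERG-expressing U2OS cells given a thallium stimulus after FluxOR II dye loading; series mostly up to about 77 µM; nearly all actives have a fitted effect of over 50% in size.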 An outline of the steps: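 Read-out: thallium influx as a surrogate for potassium, tracked as fluorescence (480 nm ex/540 nm em) every second for 2 min after Stimulus Buffer addition in dye-loaded hERG-U2OS cells.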

For assay [12], the target named is Cytochrome P450 3A4 (Homo sapiens) (UniProt P08684). Briefly: Cytochrome P450 Family 3 Subfamily A Member 4 (CYP3A4) small molecule antagonists: luciferase reporter qHTS assay (AID 1671201). Further: nearly all actives have a fitted effect of over 50% in size. Further: potency means the concentration at half of the fitted maximal effect. In short, it runs like this: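 Luminescent readout (RLU) proportional to CYP3A4 activity, from luciferin generated off a proluciferin substrate. Enzyme–substrate mix plus compound 10 min at room temp, NADPH regeneration 1 h, detection reagent 20 min.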

Assay [13] addresses Cytochrome P450 2C19 (Homo sapiens) (UniProt P33261). Kind of assay: Cytochrome P450 Family 2 Subfamily C Member 19 (CYP2C19) small molecule antagonists: luciferase reporter qHTS assay (AID 1671197). Further: nearly all actives have a fitted effect of over 65% in size. Further: potency means the concentration at half of the fitted maximal effect. In short, it runs like this:
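Compounds were tested on CYP2C19 activity via proluciferin conversion to luciferin. The 37C, 1 h reaction followed NADPH addition; detection reagent stopped it.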

The target in assay [14] is Cytochrome P450 2C9 (Homo sapiens) (UniProt P11712). Kind of assay: Cytochrome P450 Family 2 Subfamily C Member 9 (CYP2C9) small molecule antagonists: luciferase reporter qHTS assay (AID 1671198). Further: nearly all actives have a fitted effect of over 50% in size. Further: potency means the concentration at half of the fitted maximal effect. In short, it runs like this:
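CYP2C9 activity was measured with a P450-Glo proluciferin substrate. Enzyme–substrate mix was held with compound for 10 min at room temperature, then NADPH regeneration solution was added for 1 h at 37C. Luciferin product was read as luminescence.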

For assay [15], the target named is Nuclear receptor subfamily 1 group I member 2 (Rattus norvegicus) (UniProt Q9R1A7). Briefly: Rat pregnane X receptor (rPXR) activation by small molecules, qHTS assay (AID 1346983). Further: nearly all actives have a fitted effect of over 20% in size. Conditions: rPXR luciferase reporter cells, One-Glo luminescence, 24 h; max activation: stronger effect = higher value. In short, it runs like this: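 Cell-based rPXR luciferase reporter assay, 2,000 cells per well, rested 5hr at 37 C before compound addition in DMSO, then 24 hr at 37 C. One-Glo reagent was added and luminescence read after 30 min at room temperature.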

For assay [16], the target named is Nuclear receptor subfamily 1 group I member 2 (Homo sapiens) (UniProt O75469). Kind of assay: CYP3A4 induction through human pregnane X receptor (PXR) by small molecules, qHTS assay (AID 1346984). Further: nearly all actives have a fitted effect of over 40% in size. An outline of the steps:
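HepG2-derived DPX-2 line carrying PXR plus a CYP3A4-promoter luciferase reporter; cells plated 5 hr, compound-exposed 24 hr at 37C. CYP3A4 activity probed with 3uM (final) Luciferin-IPA for 3hr, then luciferase read after One-Glo.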

Assay [17] shares this target. Briefly: Human pregnane X receptor (PXR) activation by small molecules, qHTS assay (AID 1346985). Further: nearly all actives have a fitted effect of over 40% in size. An outline of the steps:
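DPX-2 cells (HepG2 co-transfected with a PXR response element and a CYP3A4-promoter luciferase construct) were seeded at 2,000 per well, rested 5 hr at 37C, then exposed to DMSO-dissolved compounds for 24 hr. Activation was read as luciferase luminescence.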
On the % scale 0 is the no-effect control and ±100 the full control effect.

Nuclear receptor subfamily 1 group I member 2 (Homo sapiens), sequence (O75469 whole entry, looked up): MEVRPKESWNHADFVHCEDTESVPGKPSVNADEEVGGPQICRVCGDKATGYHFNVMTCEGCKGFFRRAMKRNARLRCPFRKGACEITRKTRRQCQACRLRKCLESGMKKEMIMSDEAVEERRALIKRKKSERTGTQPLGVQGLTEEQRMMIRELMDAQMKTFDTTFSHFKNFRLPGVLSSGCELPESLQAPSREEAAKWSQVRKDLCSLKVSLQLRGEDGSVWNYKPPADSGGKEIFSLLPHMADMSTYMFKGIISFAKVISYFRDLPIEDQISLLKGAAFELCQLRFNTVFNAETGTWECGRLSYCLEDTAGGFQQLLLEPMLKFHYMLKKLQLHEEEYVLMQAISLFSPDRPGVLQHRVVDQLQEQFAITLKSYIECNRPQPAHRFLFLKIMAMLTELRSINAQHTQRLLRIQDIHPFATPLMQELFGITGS
Cytochrome P450 2C9 (Homo sapiens), sequence (P11712 whole entry, looked up): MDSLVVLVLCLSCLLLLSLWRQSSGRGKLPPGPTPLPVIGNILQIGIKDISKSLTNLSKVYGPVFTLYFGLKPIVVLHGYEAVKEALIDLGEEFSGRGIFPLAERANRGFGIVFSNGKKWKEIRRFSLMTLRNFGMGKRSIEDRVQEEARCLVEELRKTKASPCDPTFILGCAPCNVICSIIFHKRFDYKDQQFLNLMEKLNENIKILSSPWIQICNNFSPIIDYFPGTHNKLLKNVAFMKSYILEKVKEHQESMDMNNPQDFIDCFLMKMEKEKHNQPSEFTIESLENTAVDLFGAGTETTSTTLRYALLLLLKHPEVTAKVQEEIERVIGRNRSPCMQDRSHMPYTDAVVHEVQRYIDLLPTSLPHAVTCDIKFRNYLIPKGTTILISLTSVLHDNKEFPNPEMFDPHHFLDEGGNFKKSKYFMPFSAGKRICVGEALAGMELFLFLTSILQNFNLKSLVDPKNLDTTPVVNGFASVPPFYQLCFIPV
Cytochrome P450 2D6 (Homo sapiens), sequence (P10635 whole entry, looked up): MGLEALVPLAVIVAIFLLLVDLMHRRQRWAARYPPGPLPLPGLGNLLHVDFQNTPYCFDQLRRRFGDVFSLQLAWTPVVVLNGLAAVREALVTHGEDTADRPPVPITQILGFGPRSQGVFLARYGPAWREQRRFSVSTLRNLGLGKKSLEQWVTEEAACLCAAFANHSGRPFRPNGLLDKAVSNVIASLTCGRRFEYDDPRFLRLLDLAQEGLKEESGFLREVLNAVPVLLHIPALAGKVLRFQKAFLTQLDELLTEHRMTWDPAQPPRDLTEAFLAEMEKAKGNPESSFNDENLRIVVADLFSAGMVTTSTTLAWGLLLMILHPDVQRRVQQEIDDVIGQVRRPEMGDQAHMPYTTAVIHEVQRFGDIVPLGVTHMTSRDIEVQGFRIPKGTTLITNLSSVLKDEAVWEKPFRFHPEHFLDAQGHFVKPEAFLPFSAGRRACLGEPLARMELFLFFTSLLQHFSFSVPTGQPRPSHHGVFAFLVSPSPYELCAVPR
Cytochrome P450 3A4 (Homo sapiens), sequence (P08684 whole entry, looked up): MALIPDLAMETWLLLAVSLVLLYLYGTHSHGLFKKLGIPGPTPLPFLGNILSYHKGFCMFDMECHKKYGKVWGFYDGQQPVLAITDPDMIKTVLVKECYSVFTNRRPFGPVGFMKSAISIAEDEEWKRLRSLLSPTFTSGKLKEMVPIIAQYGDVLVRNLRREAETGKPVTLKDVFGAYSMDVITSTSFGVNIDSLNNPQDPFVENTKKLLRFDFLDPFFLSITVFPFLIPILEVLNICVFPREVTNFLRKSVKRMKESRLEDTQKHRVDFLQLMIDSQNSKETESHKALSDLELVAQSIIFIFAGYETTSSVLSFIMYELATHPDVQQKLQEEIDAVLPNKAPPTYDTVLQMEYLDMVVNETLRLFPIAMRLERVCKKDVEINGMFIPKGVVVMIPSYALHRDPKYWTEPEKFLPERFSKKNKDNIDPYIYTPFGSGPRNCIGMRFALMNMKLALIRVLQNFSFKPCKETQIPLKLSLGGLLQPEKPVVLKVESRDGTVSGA
Cytochrome P450 1A2 (Homo sapiens), sequence (P05177 whole entry, looked up): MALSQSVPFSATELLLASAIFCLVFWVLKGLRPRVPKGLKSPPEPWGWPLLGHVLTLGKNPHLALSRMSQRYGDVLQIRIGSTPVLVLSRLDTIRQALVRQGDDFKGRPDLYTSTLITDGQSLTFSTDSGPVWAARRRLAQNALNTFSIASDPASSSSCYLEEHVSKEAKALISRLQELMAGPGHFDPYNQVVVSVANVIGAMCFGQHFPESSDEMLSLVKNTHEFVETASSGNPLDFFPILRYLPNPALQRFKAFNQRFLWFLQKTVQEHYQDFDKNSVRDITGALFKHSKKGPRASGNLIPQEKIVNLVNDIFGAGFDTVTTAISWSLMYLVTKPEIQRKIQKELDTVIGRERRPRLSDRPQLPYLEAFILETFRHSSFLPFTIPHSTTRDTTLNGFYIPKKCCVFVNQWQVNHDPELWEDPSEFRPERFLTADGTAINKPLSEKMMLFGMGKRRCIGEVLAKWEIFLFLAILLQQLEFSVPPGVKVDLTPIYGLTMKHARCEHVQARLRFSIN
Thyrotropin-releasing hormone receptor (Homo sapiens), sequence (P34981 whole entry, looked up): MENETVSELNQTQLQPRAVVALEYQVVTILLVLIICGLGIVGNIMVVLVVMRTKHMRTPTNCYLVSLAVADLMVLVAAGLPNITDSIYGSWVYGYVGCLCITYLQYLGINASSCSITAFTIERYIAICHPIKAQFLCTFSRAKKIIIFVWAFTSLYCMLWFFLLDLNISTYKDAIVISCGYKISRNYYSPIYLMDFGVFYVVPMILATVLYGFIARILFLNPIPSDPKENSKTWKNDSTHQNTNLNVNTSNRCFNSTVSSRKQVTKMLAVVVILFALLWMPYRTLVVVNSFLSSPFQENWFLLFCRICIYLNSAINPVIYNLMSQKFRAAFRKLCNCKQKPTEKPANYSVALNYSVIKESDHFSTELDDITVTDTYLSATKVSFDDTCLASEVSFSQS
Voltage-gated inwardly rectifying potassium channel KCNH2 (Homo sapiens), sequence (Q12809 whole entry, looked up): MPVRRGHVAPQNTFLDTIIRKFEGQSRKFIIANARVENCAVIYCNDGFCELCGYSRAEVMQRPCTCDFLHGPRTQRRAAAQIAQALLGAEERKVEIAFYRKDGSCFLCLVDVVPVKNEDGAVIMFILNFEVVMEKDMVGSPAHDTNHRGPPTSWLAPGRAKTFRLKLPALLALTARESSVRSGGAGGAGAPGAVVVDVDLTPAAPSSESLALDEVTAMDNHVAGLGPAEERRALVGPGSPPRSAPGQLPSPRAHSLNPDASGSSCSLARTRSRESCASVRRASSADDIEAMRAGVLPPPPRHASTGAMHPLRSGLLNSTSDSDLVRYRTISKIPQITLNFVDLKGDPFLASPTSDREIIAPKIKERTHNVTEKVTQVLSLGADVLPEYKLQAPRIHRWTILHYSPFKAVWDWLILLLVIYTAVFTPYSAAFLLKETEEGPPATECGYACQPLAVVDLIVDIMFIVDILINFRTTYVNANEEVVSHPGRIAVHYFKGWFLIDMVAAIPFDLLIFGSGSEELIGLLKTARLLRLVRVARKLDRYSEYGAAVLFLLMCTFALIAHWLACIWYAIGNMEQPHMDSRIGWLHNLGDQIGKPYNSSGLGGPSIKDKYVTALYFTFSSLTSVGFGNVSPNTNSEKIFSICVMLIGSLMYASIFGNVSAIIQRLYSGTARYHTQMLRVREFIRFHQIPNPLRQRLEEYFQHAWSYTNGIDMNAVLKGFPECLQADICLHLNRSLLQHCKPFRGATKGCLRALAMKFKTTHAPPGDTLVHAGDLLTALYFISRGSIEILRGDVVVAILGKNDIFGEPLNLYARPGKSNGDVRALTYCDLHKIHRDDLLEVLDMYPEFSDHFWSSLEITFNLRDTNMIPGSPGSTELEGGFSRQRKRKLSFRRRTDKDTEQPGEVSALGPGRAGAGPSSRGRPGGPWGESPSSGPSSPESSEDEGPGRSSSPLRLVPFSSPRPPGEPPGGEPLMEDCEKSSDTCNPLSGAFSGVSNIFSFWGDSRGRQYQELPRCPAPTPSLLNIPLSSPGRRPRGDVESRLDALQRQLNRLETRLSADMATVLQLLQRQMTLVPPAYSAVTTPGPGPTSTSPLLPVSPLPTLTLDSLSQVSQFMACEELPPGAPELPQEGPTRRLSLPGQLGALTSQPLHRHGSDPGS
Cytochrome P450 2C19 (Homo sapiens), sequence (P33261 whole entry, looked up): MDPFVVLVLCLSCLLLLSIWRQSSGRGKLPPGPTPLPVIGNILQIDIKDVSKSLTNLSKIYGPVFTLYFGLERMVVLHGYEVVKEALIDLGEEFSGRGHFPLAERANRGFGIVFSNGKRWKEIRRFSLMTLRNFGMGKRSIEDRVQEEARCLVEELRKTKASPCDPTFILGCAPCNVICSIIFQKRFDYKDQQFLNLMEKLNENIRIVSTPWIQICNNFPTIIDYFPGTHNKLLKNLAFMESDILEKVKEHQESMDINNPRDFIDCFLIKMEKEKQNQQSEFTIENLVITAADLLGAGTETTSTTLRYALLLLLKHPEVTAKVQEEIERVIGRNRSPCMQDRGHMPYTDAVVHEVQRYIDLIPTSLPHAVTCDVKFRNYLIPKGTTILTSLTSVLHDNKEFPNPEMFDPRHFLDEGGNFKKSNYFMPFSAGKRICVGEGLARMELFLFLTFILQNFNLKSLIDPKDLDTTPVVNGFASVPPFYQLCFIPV
Nuclear receptor subfamily 1 group I member 2 (Rattus norvegicus), sequence (Q9R1A7 whole entry, looked up): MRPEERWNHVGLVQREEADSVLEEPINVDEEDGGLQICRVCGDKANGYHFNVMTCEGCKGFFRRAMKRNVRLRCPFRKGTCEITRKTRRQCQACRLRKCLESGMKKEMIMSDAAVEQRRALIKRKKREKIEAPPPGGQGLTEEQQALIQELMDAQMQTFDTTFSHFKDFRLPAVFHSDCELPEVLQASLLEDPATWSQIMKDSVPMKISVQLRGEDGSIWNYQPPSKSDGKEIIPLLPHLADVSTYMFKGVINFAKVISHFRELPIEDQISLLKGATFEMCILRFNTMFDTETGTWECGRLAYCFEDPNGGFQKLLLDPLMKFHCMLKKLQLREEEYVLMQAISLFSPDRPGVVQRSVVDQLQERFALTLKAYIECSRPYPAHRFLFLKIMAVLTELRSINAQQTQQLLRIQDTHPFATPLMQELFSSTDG

`COC(C)(C)CC(C)=O`: the call in assay [1], in assay [3], in assay [4], in [6] and in [7] was inactive. Further, the Potency entry in assay [2], in assay [5], in [8], in assay [9], in [10] and in assay [11] was “inactive” in each case. In assay [12], the Potency entry was “inactive”.
As to `C/C=C(\C)C=O`, the result in [1], in [3], in assay [6] and in assay [7] was inactive. The Potency entry in assay [2], in assay [5], in assay [8], in assay [9], in assay [13] and in assay [14] was “inactive” throughout. Moreover, the Potency result in assay [11] and in assay [12] was “inactive” in each case. Further, the Potency in assay [10] is 63.6 µM (active).
As to `C=COCCCCO`, the call in assay [1], in assay [3], in assay [6] and in assay [7] was inactive. The Potency result in [2], in [13], in assay [11] and in [12] was “inactive” throughout.
For the compound `COC(=O)c1ccc(NC(C)=O)cc1OC`, the call in [1], in assay [3], in [4] and in assay [7] was inactive. Besides, the Potency entry in [2], in assay [5], in [8], in assay [14] and in [11] was “inactive” throughout. Moreover, the Potency in assay [10] is 11.5 µM (active).
Turning to `CC(O)C(CO)C(C)O` (stereo unspecified), the call in [1], in [3], in assay [4], in assay [6] and in assay [7] was inactive. Also, the Potency entry in assay [2], in [8], in assay [14], in assay [11] and in assay [12] was “inactive” in each case. In addition, the Potency in assay [13] is 80.6 µM (active); in assay [10], 32.1 µM (active).
Consider `CC12CCCC=C1C(=O)OC2=O` (stereo unspecified), for which the outcome in [1], in [3], in assay [4], in [6] and in [7] was inactive. Besides, the Potency entry in assay [2], in [5], in assay [9], in assay [13], in [11] and in assay [12] was “inactive” each time.
With `CC(=O)OC1CCC(C(C)(C)C)CC1` (stereo unspecified), the call in [1], in [3], in [4] and in assay [7] was inactive. In addition, the Potency entry in assay [2], in assay [5], in assay [8], in assay [9], in assay [13] and in assay [14] was “inactive” each time. In addition, the Potency entry in [12] was “inactive”.
Regarding `Nc1nc(Cl)cc(Cl)n1`, the result in [1], in assay [3], in [4] and in assay [6] was inactive. In addition, the Potency entry in assay [2], in [8], in assay [9], in assay [13], in assay [14] and in assay [11] was “inactive” throughout.
As to `O=P(O)(O)C(O)(Cc1cccnc1)P(=O)(O)O`, the outcome in [3], in assay [4], in assay [7], in [16] and in assay [17] was inactive. Further, the Potency result in assay [5], in assay [9], in [13], in assay [14], in [10] and in assay [11] was “inactive” each time. For the same compound, the Potency entry in assay [12] was “inactive”. Further, in [15], the max activation was -2.56%.
Take `CCO[Si](CC(C)C)(OCC)OCC`: the result in assay [1], in assay [3], in assay [6] and in assay [7] was inactive. For the same compound, the Potency result in assay [2], in assay [5] and in [11] was “inactive” each time. For the same compound, the Potency is 44.8 µM (active) in [9], 35.6 µM (active) in assay [13], 39.9 µM (active) in [14] and 31.7 µM (active) in assay [12].
On to `O=C(c1ccccc1)c1cccc(O)c1`, for which the call in [1], in assay [3] and in assay [4] was inactive. Besides, the Potency result in [2], in assay [5] and in assay [14] was “inactive” each time. Besides, the Potency is 55.3 µM (active) in [8], 64.3 µM (active) in assay [9], 22.8 µM (active) in [13] and 36.2 µM (active) in assay [10].
